Measured values as given in PubChem BioAssay AID1159580 (chemical genetic matrix, 2015).
Several values for one entry are separate records, joined by “and”; a condition that tells them apart may be missing. Equal values may be shown once. Hit rate of the full screen: of about 5,500 compounds, about 2,000 (36%) were called active. Another 18% or so got no clear call; they are omitted. Cut-off read from the data, not from the text of the source: active = normalized growth mostly below about 0.91 (no sharp cut-off); inconclusive = no clear call, values can overlap the other calls; inactive = mostly above about 0.92. Some of the results follow.

Test: chemical genetic growth profiling, strain panel (AID 1159580);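 note: tested at 20 µM; growth read once vehicle control cultures reached saturation at 30 °C; 1 = growth at the plate median or of vehicle wells; lower values mean less growth of the strain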
Details: S. cerevisiae deletion strains, growth OD

Measured: normalized growth

OC(CCN1CCCCC1)(c1ccccc1)C1CCCCC1 (stereo unspecified)
active: locus YER155C, strain BEM2, hits give low values 0.791
inactive: locus YAL013W, strain DEP1, hits give low values 1.01 | locus YAL021C, strain ccr4, hits give low values 0.968 | locus YAL026C, strain drs2, hits give low values 0.994 | locus YAL030W, strain snc1, hits give low values 0.97 | locus YAL040C, strain CLN3, hits give low values 1.06 | locus YBL061C, strain skt5, hits give low values 0.979 | locus YBR009C, strain hhf1, hits give low values 0.993 | locus YBR021W, strain FUR4, hits give low values 0.998 | locus YBR023C, strain chs3, hits give low values 0.977 | locus YBR171W, strain sec66, hits give low values 0.974 | locus YBR229C, strain ROT2, hits give low values 1.01 | locus YBR231C, strain swc5, hits give low values 0.957 | locus YBR279W, strain paf1, hits give low values 0.984 | locus YCL011C, strain gbp2, hits give low values 0.978 | locus YCL016C, strain dcc1, hits give low values 0.993 | locus YCL029C, strain bik1, hits give low values 1 | locus YCL061C, strain MRC1 (second series), hits give low values 0.981 | locus YCL061C, strain MRC1, hits give low values 0.966 | locus YCL069W, strain vba3, hits give low values 0.974 | locus YCR088W, strain abp1, hits give low values 0.98 | locus YDL005C, strain med2, hits give low values 0.972 | locus YDL035C, strain GPR1, hits give low values 1.01 | locus YDL040C, strain nat1, hits give low values 0.98 | locus YDL074C, strain BRE1, hits give low values 0.999 | locus YDL101C, strain DUN1, hits give low values 1.01 | locus YDL134C, strain PPH21, hits give low values 1.01 | locus YDL185W, strain tfp1, hits give low values 1 | locus YDL192W, strain arf1, hits give low values 1.01 | locus YDR001C, strain nth1, hits give low values 0.969 | locus YDR069C, strain doa4, hits give low values 0.948 | locus YDR101C, strain arx1, hits give low values 0.995 | locus YDR137W, strain rgp1, hits give low values 1.02 | locus YDR150W, strain NUM1, hits give low values 1.02 and 0.996 | locus YDR159W, strain sac3, hits give low values 0.998 | locus YDR162C, strain NBP2, hits give low values 1.01 | locus YDR195W, strain ref2 0.927 | locus YDR297W, strain sur2, hits give low values 0.965 | locus YDR318W, strain mcm21, hits give low values 0.991 | locus YDR334W, strain swr1, hits give low values 0.975 | locus YDR335W, strain msn5, hits give low values 0.975 | locus YDR363W, strain ESC2, hits give low values 0.954 | locus YDR388W, hits give low values 0.996 | locus YDR392W, strain spt3, hits give low values 1.01 | locus YDR502C, strain sam2, hits give low values 0.998 | locus YEL003W, strain gim4, hits give low values 0.975 | locus YEL037C, strain rad23, hits give low values 0.969 | locus YEL061C, strain CIN8 (second series), hits give low values 0.974 | locus YEL061C, strain CIN8, hits give low values 1.01 | locus YER002W, strain NOP16, hits give low values 1.03 | locus YER015W, strain faa2, hits give low values 0.976 | locus YER016W, strain bim1, hits give low values 1 | locus YER110C, hits give low values 1 | locus YER111C, strain swi4, hits give low values 0.961 | locus YER155C, strain BEM2 (second series), hits give low values 0.929 | locus YER167W, strain BCK2, hits give low values 1.01 | locus YFR010W, strain ubp6, hits give low values 0.975 | locus YGL078C, strain dbp3, hits give low values 0.991 | locus YGL086W, strain mad1, hits give low values 0.993 | locus YGL167C, strain pmr1, hits give low values 0.961 | locus YGL173C, strain kem1, hits give low values 0.934 | locus YGL227W, strain vid30, hits give low values 0.982 | locus YGL240W, strain doc1, hits give low values 0.961 | locus YGL248W, strain PDE1, hits give low values 1.01 | locus YGL253W, strain hxk2, hits give low values 0.97 | locus YGR078C, strain PAC10, hits give low values 0.996 | locus YGR135W, strain pre9, hits give low values 0.985 | locus YGR229C, strain SMI1, hits give low values 1 and 0.945 | locus YGR252W, strain gcn5, hits give low values 0.975 | locus YHR013C, strain ard1, hits give low values 0.971 | locus YHR027C, strain rpn1, hits give low values 0.988 | locus YHR030C, strain SLT2, hits give low values 1.02 and 0.961 | locus YHR079C, strain IRE1 (second series), hits give low values 0.992 | locus YHR079C, strain IRE1, hits give low values 0.99 | locus YHR094C, strain hxt1, hits give low values 1 | locus YHR129C, strain ARP1, hits give low values 1.01 | locus YHR142W, strain chs7, hits give low values 0.978 | locus YHR200W, strain rpn10, hits give low values 1 | locus YIL066C, strain RNR3, hits give low values 1.01 | locus YIL073C, strain SPO22, hits give low values 1.05 | locus YIL125W, strain kgd1, hits give low values 1 | locus YIR030C, strain dcg1, hits give low values 0.999 | locus YJL092W, strain hpr5, hits give low values 0.954 | locus YJL095W, strain BCK1 (second series), hits give low values 0.971 | locus YJL095W, strain BCK1, hits give low values 0.984 and 0.98 | locus YJL115W, strain asf1, hits give low values 0.961 | locus YJL129C, strain trk1, hits give low values 0.953 | locus YJL134W, strain LCB3, hits give low values 1.01 | locus YJL154C, strain vps35, hits give low values 0.971 | locus YJL164C, strain tpk1, hits give low values 1.01 | locus YJL166W, strain qcr8, hits give low values 0.925 | locus YJL168C, strain set2, hits give low values 0.991 | locus YJL187C, strain SWE1 (second series), hits give low values 1.01 | locus YJL187C, strain SWE1, hits give low values 0.975 | locus YJR043C, strain POL32, hits give low values 1.01 | locus YJR066W, strain TOR1, hits give low values 0.93
